Reference: article PMC11062922 (Nature Chemical Biology, 2023)
Like-named read-outs stand apart in the source and are kept apart here.

Tests used:
Parameters in all cases: species or system human, MV4-11 + K-562 + COLO205 + SK-N-BE2 + OVCAR-8
GSK3A = settings: read-out: apparent Kd, n = 1
GSK3B = settings: read-out: apparent Kd, n = 1
HSPE1 = settings: read-out: apparent Kd, n = 1
NQO2 = settings: read-out: apparent Kd; compound concentrations:100 nM and 1000 nM (sheet 'Samples'); n = 1
TGFBR1 = settings: read-out: apparent Kd; compound concentrations: 100 nM and 1000 nM (sheet 'Samples'), CATDS: 0.31893275464491699; n = 1
PGK1 = settings: read-out: apparent Kd, compound concentrations: 100 nM and 1000 nM (sheet 'Samples'), n = 1
PKM = settings: read-out: apparent Kd, compound concentrations: 100 nM and 1000 nM (sheet 'Samples'), n = 1
RAN = settings: read-out: apparent Kd; compound concentrations: 100 nM and 1000 nM (sheet 'Samples'), CATDS: 0.17121500690258801; n = 1
PIK3CD = settings: read-out: apparent Kd; compound concentrations:100 nM and 1000 nM (sheet 'Samples'); n = 1
TAOK3 = settings: read-out: apparent Kd; compound concentrations:100 nM and 1000 nM (sheet 'Samples'); n = 1
PRKCD = settings: read-out: apparent Kd; compound concentrations: 100 nM and 1000 nM (sheet 'Samples'), CATDS: 0.45951776162212499; n = 1
HSP90B1 = settings: read-out: apparent Kd, n = 1
PIK3CB = settings: read-out: apparent Kd; compound concentrations:100 nM and 1000 nM (sheet 'Samples'); n = 1
MAPKAPK2 = settings: read-out: apparent Kd; compound concentrations:100 nM and 1000 nM (sheet 'Samples'); n = 1
MDN1 = settings: read-out: apparent Kd; compound concentrations:100 nM and 1000 nM (sheet 'Samples'); n = 1
MYLK3 = settings: read-out: apparent Kd; compound concentrations:100 nM and 1000 nM (sheet 'Samples'); n = 1
SMC4 = settings: read-out: apparent Kd; compound concentrations:100 nM and 1000 nM (sheet 'Samples'); n = 1
HSP90AA1 = settings: read-out: apparent Kd; compound concentrations: 100 nM and 1000 nM (sheet 'Samples'), CATDS: 0.146358991547622; n = 1
PKN3 = settings: read-out: apparent Kd; compound concentrations:100 nM and 1000 nM (sheet 'Samples'); n = 1
PRKX = settings: read-out: apparent Kd; compound concentrations:100 nM and 1000 nM (sheet 'Samples'); n = 1
ROCK2 = settings: read-out: apparent Kd; compound concentrations:100 nM and 1000 nM (sheet 'Samples'); n = 1
[1] = compound concentrations:100 nM and 1000 nM (sheet 'Samples')

SMILES: COc1cccc(C2=C(Nc3ccc(Cl)c(C(=O)O)c3)C(=O)NC2=O)c1 [SB-390769]
- potency estimated from few doses (GSK3A; [1]): 323 nM
- potency estimated from few doses (GSK3B; [1]): 644 nM

SMILES: Fc1ccc(-c2c(-c3ccccn3)nc3n2CCS3)cc1 [SKF-104365]
- potency estimated from few doses (HSPE1; [1]): 149 nM
- potency estimated from few doses (NQO2): 1340 nM
- potency estimated from few doses (TGFBR1): 537 nM

SMILES: COc1cccc(C2=C(c3cn(C)c4ccccc34)C(=O)NC2=O)c1 [RO0318649-000]
- potency estimated from few doses (GSK3A; [1]): 802 nM
- potency estimated from few doses (GSK3B; compound concentrations: 100 nM and 1000 nM (sheet 'Samples'), CATDS: 0.44424601969869798): 1340 nM

SMILES: Cn1cc(C2=C(c3cn(C)c4ccccc34)C(=O)NC2=O)c2ccccc21 [RO0317208-000]
- potency estimated from few doses (HSPE1; compound concentrations: 100 nM and 1000 nM (sheet 'Samples'), CATDS: 0.26304172030338102): 475 nM
- potency estimated from few doses (PGK1; CATDS: 0.76516694172770505): 47 nM
- potency estimated from few doses (PKM; CATDS: 0.19798813046119201): 1120 nM
- potency estimated from few doses (RAN): 1970 nM

SMILES: COc1cccc(C2=C(Nc3cc(Cl)c(O)c(Cl)c3)C(=O)NC2=O)c1 [SB-390767]
- potency estimated from few doses (GSK3A; [1]): 528 nM
- potency estimated from few doses (GSK3B; [1]): 1090 nM
- potency estimated from few doses (PIK3CD): 191 nM
- potency estimated from few doses (TAOK3): 1110 nM

SMILES: Cn1cc(C2=C(c3cn(C)c4cc(C(=O)O)ccc34)C(=O)NC2=O)c2ccccc21 [RO0319318-000]
- potency estimated from few doses (GSK3A; compound concentrations: 100 nM and 1000 nM (sheet 'Samples'), CATDS: 0.46645523537497902): 612 nM
- potency estimated from few doses (GSK3B; compound concentrations: 100 nM and 1000 nM (sheet 'Samples'), CATDS: 0.53874330478413901): 458 nM

SMILES: Cn1cc(C2=C(c3cccc(OC[C@H](O)CO)c3)C(=O)NC2=O)c2ccccc21 [RO3206173-000]
- potency estimated from few doses (GSK3A; compound concentrations: 100 nM and 1000 nM (sheet 'Samples'), CATDS: 0.54568324377959498): 6.06 nM
- potency estimated from few doses (GSK3B; compound concentrations: 100 nM and 1000 nM (sheet 'Samples'), CATDS: 0.46137484559858299): 8.49 nM

SMILES: O=C(Nc1n[nH]c2nc(-c3ccco3)ccc12)C1CC1 [SB-743899]
- potency estimated from few doses (GSK3A; compound concentrations: 100 nM and 1000 nM (sheet 'Samples'), CATDS: 0.54830406508791196): 1390 nM
- potency estimated from few doses (PRKCD): 1990 nM

SMILES: O=C(Nc1n[nH]c2nc(-c3ccco3)c(Br)cc12)C1CCN(Cc2ccccc2)C1.O=C(O)[C@H](O)[C@@H](O)C(=O)O (centres unmarked) [SB-742034-AC]
- potency estimated from few doses (GSK3A; [1]): 410 nM

SMILES: [2H]C([2H])(c1cccc(C(F)(F)F)c1C)n1ccn2c(=O)cc(N3CCOCC3)nc12 [GSK2289044B]
- potency estimated from few doses (HSP90B1; [1]): 112 nM
- potency estimated from few doses (PIK3CB): 16 nM

SMILES: Cn1cc(C2=C(c3c4n(c5ccccc35)CCN(C(N)=S)C4)C(=O)NC2=O)c2ccccc21 [RO0319377-000]
- potency estimated from few doses (GSK3A; [1]): 427 nM
- potency estimated from few doses (GSK3B; compound concentrations: 100 nM and 1000 nM (sheet 'Samples'), CATDS: 0.32462654335000002): 259 nM
- potency estimated from few doses (MAPKAPK2): 1830 nM
- potency estimated from few doses (MDN1): 1470 nM
- potency estimated from few doses (MYLK3): 1640 nM
- potency estimated from few doses (NQO2): 1550 nM
- potency estimated from few doses (SMC4): 2130 nM

SMILES: C[C@@H]1CCCCN1c1cc(-c2ccc3c(N)n[nH]c3c2)nc(N)n1 [GSK2258759A]
- potency estimated from few doses (HSP90B1; [1]): 968 nM

SMILES: O=C(Nc1n[nH]c2nc(-c3cccs3)c(Br)cc12)C1CC1 [SB-735297]
- potency estimated from few doses (GSK3A; [1]): 1290 nM

SMILES: Cn1cc(C2=C(c3ccccc3C(F)(F)F)C(=O)NC2=O)c2ccccc21 [RO0317717-000]
- potency estimated from few doses (HSP90AA1): 1690 nM
- potency estimated from few doses (HSP90B1; compound concentrations: 100 nM and 1000 nM (sheet 'Samples'), CATDS: 0.15036452413929899): 1530 nM
- potency estimated from few doses (HSPE1; compound concentrations: 100 nM and 1000 nM (sheet 'Samples'), CATDS: 0.26644464467786899): 337 nM
- potency estimated from few doses (PGK1; CATDS: 0.56711536004942897): 87.1 nM
- potency estimated from few doses (PKM; CATDS: 0.16665150952337399): 1090 nM

SMILES: COc1cc(C2=NC(c3ccc(Cl)cc3F)C(C(=O)Nc3ccc4[nH]ncc4c3)=C(C)N2)ccn1.O=C(O)C(F)(F)F (centres unmarked) [GSK534911A]
- potency estimated from few doses (HSP90B1; [1]): 1110 nM
- potency estimated from few doses (PKN3): 1830 nM
- potency estimated from few doses (PRKX): 1320 nM
- potency estimated from few doses (ROCK2): 220 nM

SMILES: Nc1n[nH]c2nnc(-c3ccccc3)c(-c3ccccc3)c12 [GW554060X]
- potency estimated from few doses (GSK3A; [1]): 424 nM
- potency estimated from few doses (GSK3B; [1]): 833 nM
